# In all, about 48,000 compounds went through this assay and about 13,000 (27%) showed an effect of 50% or more. The list shows a part of the results.
# Tested on: Wolbachia pipientis
# Assay: Anti-Wolbachia Cell-Based Screen
# Format: functional
# Set-up: scale not given: in the data most compounds retested in dose-response had high values
# Conditions: 5 µM
row,SMILES,Percent Effect [%]
1,COc1ccccc1C1(CNc2cc(C(=O)N(C)C)ccn2)CC1,-1.454
2,O=C(O)c1cc(-c2cccnc2)cc(S(=O)(=O)NCc2ccccn2)c1,-2.76
3,Cc1nnc([C@H]2C[C@@H]3CCN(C(=O)C4CCOCC4)C[C@H]3O2)[nH]1,-13.79
4,COC(=O)CCNC(=O)c1coc(COc2ccc(F)cc2)n1,-5.567
5,O=S(=O)(CCC1CCCO1)NCc1ncc(-c2ccccc2)o1 (stereo not drawn),-10.29
6,COc1ccc(C[C@H]2CN(c3cc(OC)ncn3)CC[C@@H]2OC)cc1.O=C(O)C(F)(F)F,-9.694
7,Cc1nccnc1CCC1COCCN1C(=O)CCc1c(C)noc1C (stereo not drawn),121.1
8,CN(C)c1cc(C(=O)N2CCCN(Cc3nccn3C)CC2)ccn1,107
9,c1ccc2c(Cc3nnc([C@H]4CCN(C5CCC5)C4)o3)c[nH]c2c1,-3.783
10,c1cnnc(N2CCCC(NCc3nnc(-c4ccco4)o3)C2)c1 (stereo not drawn),5.713
11,Cc1ccnc(NS(=O)(=O)c2cc(C(N)=O)n(C)c2)c1,8.268
12,CNS(=O)(=O)c1ccc(CN(C)Cc2nc3ccc(F)cc3[nH]2)cc1,112.9
13,CC(C)NC(=O)c1sc2ccccc2c1[C@H]1CC[C@H](CN)CC1.Cl,141.4
14,O=C(COc1ccccc1Cl)N1CCCC(n2ccnc2)C1 (stereo not drawn),92.71
15,CN(Cc1ccno1)C(=O)c1cccc(CC2CCNCC2)c1,-13.23
16,Cc1cnc(CN2CCCC(c3cc(C(N)=O)[nH]n3)C2)cn1 (stereo not drawn),0.6166
17,COCCC1(C(=O)O)CCCN(C(=O)c2cnc3c(c2)CCCC3)C1 (stereo not drawn),8.826
18,Cc1nnc2n1CCN(C(=O)CN1C(=O)CCOc3ccccc31)C2,-10.74
19,COc1cccc(-c2n[nH]cc2-c2nc(CN3CCCC3)no2)c1,-0.8918
20,COCCCC1CCCCN1Cc1cc(F)ccc1-n1cccn1 (stereo not drawn),-9.489
21,CCC(C)N1Cc2c(C(=O)N3CCCC3)nn(C)c2C1.O=C(O)C(F)(F)F (stereo not drawn),4.311
22,Cc1ncc(CN(C)C2CCCN(CCc3ccccc3)C2)n1C (stereo not drawn),-4.655
23,CC(=O)N(Cc1noc(C)n1)C1CCN(Cc2ccon2)C1 (stereo not drawn),2.71

row,SMILES,Percent Effect [%]
1,O=C(CNC(=O)C1CCCC1)NCc1cnn(-c2ccc(F)cc2F)c1,-3.155
2,CC(c1nc(C2CC2)no1)N1CCN(Cc2cccc(F)c2F)CC1 (stereo not drawn),13.59
3,CCOc1ccnc(N2CCN(CCOC)CC2)n1,-0.8063
4,COc1cccc(COC(C)C(=O)NC2CCN(CC(N)=O)CC2)c1 (stereo not drawn),-5.378
5,Cc1noc(CN(C)CC2(O)CCCN(CCC3CCCCC3)C2=O)n1 (stereo not drawn),5.474
6,C[C@@H]1CC[C@@H](C)N1C(=O)c1cc(COc2ccccc2)[nH]n1,96.55
7,Cc1c(I)cccc1C(=O)NCC1(CO)CC1,-20.46
8,COc1ccc(OC)c(C2CCN(C3CCN(C(C)=O)CC3)C2)c1 (stereo not drawn),-1.425
9,CN1CCCN(C(=O)c2cnc(C(C)(C)C)nc2O)CC1,-12.59
10,CN1C[C@@H](F)[C@@H](OCc2nc3ccc(C#N)cc3[nH]2)C1,11.19
11,CC(C)OC(=O)CC(NC(=O)CCn1cccn1)c1ccccc1 (stereo not drawn),-19.71
12,CN1CCC(N(Cc2ccccc2)C(=O)c2nccn3ccnc23)CC1,3.341
13,CC(C)c1ccc(C(O)Cn2c(=O)c(C#N)cn(C3CC3)c2=O)cc1 (stereo not drawn),-1.509
14,CCS(=O)(=O)N1CCc2ccc(NC(=O)NC3CCCCC3)cc21,108.5
15,Cc1ncc(CN2CCCC(O)(c3ccc(F)cc3)CC2)n1C.O=C(O)CC(O)(CC(=O)O)C(=O)O (stereo not drawn),96.51
16,Cc1occc1C(=O)N1CCCC(c2nncn2C)C1 (stereo not drawn),118
17,CCS(=O)(=O)Nc1ccc2[nH]c(C3CCC3)nc2c1,5.664
18,CC(NC(=O)N(C)Cc1ccc2c(c1)OCCO2)c1nncn1C (stereo not drawn),-31.29
19,O=C(NC1CC(=O)N(C2Cc3ccccc3C2)C1)c1cnccn1 (stereo not drawn),-14.57
20,COC(C)c1nc(CN2CCNCC2)cs1 (stereo not drawn),8.778
21,c1cc(CNCc2ccnc(N3CCCC3)c2)c2c(c1)OCCCO2,-11.45
22,CN(Cc1cccnc1)[C@@H]1CN(c2ncc(F)cn2)[C@@H]2CCCO[C@H]12,115.7
23,CCCc1n[nH]c(C2CN(C(=O)c3ccnc(C4CC4)n3)CCO2)n1 (stereo not drawn),146

row,SMILES,Percent Effect [%]
1,CC(=O)c1sc(C(NC(=O)c2ccccc2)C2CC2)nc1C (stereo not drawn),5.718
2,COc1c2ccc(C(=O)NCCCn3ncccc3=O)cc2nn1C,16.19
3,Cn1nc(Cl)cc1C(=O)N1CCC(C(=O)c2nc3ccccc3s2)CC1,97.43
4,COc1ccc(N2CCN(Cc3noc(CC(C)C)n3)C(C)C2=O)cc1 (stereo not drawn),87.05
5,CC(C)(C)Oc1ccc(C(=O)N2CCOCC2c2ncon2)cc1 (stereo not drawn),0.1698
6,CCN(C(=O)Cc1ccc(NCc2nccn2C)cc1)c1ccccc1,-5.228
7,COCCN(C)C(=O)c1ccc(OC)cc1O,-1.632
8,Cc1nn(C)c(C)c1C1COCCN1C(=O)CCc1ccccc1 (stereo not drawn),95.59
9,Cc1n[nH]c(CCC(=O)N2CCOC(Cc3ccccc3)C2)c1C (stereo not drawn),0.4396
10,COc1ccc2c(c1)CN(C)C(=O)CCN2CC(O)C(C)(C)C (stereo not drawn),100.8
11,Fc1ccc(CN2CCC(F)(F)C3(CCN(c4cnccn4)C3)C2)cc1.O=C(O)C(F)(F)F.O=C(O)C(F)(F)F (stereo not drawn),95.57
12,CC(C)n1nc2c(cc1=O)CN(Cc1ccc(-n3cccn3)cc1)CC2,0.8403
13,Cc1cc(-c2cnn(C)c2)ccc1OCC(N)=O,1.914
14,COc1ccc(-c2ccnc3c2C(=O)CCC3)cc1,-3.402
15,CCc1nc(CNCC2CCCN2c2cc(NC)ncn2)cs1 (stereo not drawn),9.196
16,Cn1c(Cn2ccnc2)nnc1C1CCCN(c2ncccn2)C1 (stereo not drawn),5.27
17,COCC(O)CNC(=O)Nc1c(F)cc(F)cc1-c1ccccc1 (stereo not drawn),147.7
18,COc1ccc(S(=O)(=O)C(F)(F)F)cc1NC(=O)CSC,25.38
19,O=C(c1cccc(NCCO)c1)N1CCOCC1,0.9463
20,Cc1ccc(S(=O)(=O)N(C)CC(N)=O)c(Cl)c1,2.18
21,COCCNC(=O)N1CCN(C(C)C(=O)NC(C)C)CC1 (stereo not drawn),2.251
22,Cc1ccc(NC2CCN(C(=O)Cc3cccc(F)c3)CC2)nn1,5.367
